Experimental findings from PubChem BioAssay (EPA / NIEHS) are described below.

The source made the active and inactive calls. How the source made its calls: active means hit-call score of the fitted dose curve at least 0.9, where 1 is the maximum; inactive means score below 0.9.

A word on the AC50: it is the concentration giving half of the maximal activity seen.

A short description of this assay: ATG_SREBP_CIS: Attagene CIS-FACTORIAL HepG2 Assay for human Sterol Regulatory Element Binding (SREBP) (AID 2282962). The settings on record: HepG2 Attagene cis-factorial SREBP reporter, mRNA; actives raise or lower the signal. On the procedure:
ATG_CIS is a cell-based, multiplexed-readout assay that uses HepG2, a human liver cell line, with measurements taken at 24 hours after chemical dosing in a 24-well plate.ATG_SREBP_CIS is one of 52 assay component(s) measured or calculated from the ATG_CIS assay. It is designed to make measurements of mRNA induction, a form of inducible reporter, as detected with fluorescence intensity signals by Reverse transcription polymerase chain reaction (RT-PCR) and Capillary electrophoresis technology.Data from the assay component ATG_SREBP_CIS was analyzed into 1 assay endpoint. This assay endpoint, ATG_SREBP_CIS, was analyzed with bidirectional fitting relative to DMSO as the negative control and baseline of activity. Using a type of inducible reporter, measures of mRNA for gain or loss-of-signal activity can be used to understand the reporter gene at the transcription factor-level as they relate to the gene SREBF1. Furthermore, this assay endpoint can be referred to as a primary readout, because this assay has produced multiple assay endpoints where this one serves a reporter gene function. To generalize the intended target to other relatable targets, this assay endpoint is annotated to the dna binding intended target family, where the subfamily is basic helix-loop-helix leucine zipper.
Human liver HepG2 cells are transiently transfected with multiple reporter transcription units (MRTUs) in 6-well plates using FuGene 6 reagent (Roche; 3 ml FuGene/1 mg DNA). The MRTU constructs are regulated by a cis-regulating element (promoter). […] A major difference between the CIS and TRANS system is that in CIS activities of endogenous TFs are measured, whereas the TRANS assay evaluates changes in activities of exogenous, chimeric NR-Gal4 proteins. […] At the end of 24 hour incubation, total RNA was isolated using TriZol reagent (Invitrogen). The isolated RNA is then reverse-transcribed using oligo(dT) primer and Mo-MLV reverse transcriptase (Invitrogen) with DNAse I (Ambion) treatment for 30 min. The one-tenth of the produced cDNA was amplified by PCR using Taq DNA polymerase (Invitrogen) and two reporter sequence-specific primers. The PCR products were fluorescently labeled by primer extension with 6-arboxyfluorescein (6-FAM) 5'-labeled reporter sequence-specific primer (2 min at 95 C, 20 s at 68 C and 10 min at 72 C) and these products were digested with 5U of HpaI (New England Biolabs) for 2h at 37 C. The fragments were purified using Qiaquick PCR columns (Qiagen), analyzed on an ABI 3130xL genetic analyzer (Applied Biosystems) with peak positions identified by using a set of X-rhodamine (ROX)-labeled MapMarker1000 molecular weight standards (BioVentures). The raw capillary electrophoresis data was processed using Attagraph software (Attagene).
As for `C=CC(=O)NC(C)(C)C`, the call was inactive.

`CCCCNS(=O)(=O)c1ccc(C)cc1`: the outcome was inactive. Same read-out and setting: in the case of `CC(C=O)c1ccccc1` (stereo not given) it was “inactive”. Turning to `C=CC(=O)OCCCCCCOC(=O)C=C`, the AC50 is 100 µM (active). Regarding `CC(C)(O)Cc1ccccc1`, the call was inactive.

`O=C(O)C1CCC(C(=O)O)CC1` (stereo not given): the compound was called inactive. Still for that read-out and setting: the same measure for `O=C(O)CCCC(=O)O`: “inactive”; for `CCOC(=O)CC(=O)c1ccccc1`: “inactive”; for `CC(C)c1ccc(O)c(C(C)C)c1`: “inactive”. As to `Clc1cccnc1`, the call was inactive. For `[Cl][Eu]([Cl])[Cl]`, the call was inactive. For `CC1=C(O)C(=O)C(C)O1` (stereo not given), the compound was called inactive. Take `C[Si](C)(C)N[Si](C)(C)C`: the result was inactive. Take `C=CC(=O)O[C@H]1C[C@@H]2CC[C@@]1(C)C2(C)C`: the result was inactive. With `CC(=O)OC/C=C(/C)CCC=C(C)C`, the outcome was inactive. Still for that read-out and setting: in the case of `N#CC1(N)CCCCC1` it was “inactive”; in that of `CCCSSCCC`, “inactive”; in that of `CCOC(=O)C1=NN(c2ccc(Cl)cc2Cl)C(C)(C(=O)OCC)C1` (stereo not given), “inactive”. `CC(=O)c1ccc(S(=O)(=O)NC(=O)NC2CCCCC2)cc1`: the outcome was inactive. For `CCCCOC(=O)C(C)CC` (stereo not given), the compound was called inactive. The same measure, in the same setting: in the case of `CCOC(=O)C1=NOC(c2ccccc2)(c2ccccc2)C1` it was “inactive”; in that of `C=CCOC(=O)c1ccc(C(=O)OCC=C)c(C(=O)OCC=C)c1`, “inactive”; in that of `COC(Cc1ccccc1)OC`, “inactive”. Regarding `CC(=O)OCC=C(C)C`, the compound was called inactive. As to `[Cl][Sc]([Cl])[Cl]`, the compound was classed as inactive. As for `CC1CCC(=O)C1=O` (stereo not given), the result was inactive. On to `O=C(O[C@@H]1Cc2c(O)cc(O)cc2O[C@@H]1c1cc(O)c(O)c(O)c1)c1cc(O)c(O)c(O)c1`, for which the result was inactive. On to `CC1=CCC2CC1C2(C)C` (stereo not given), for which the compound was called inactive. For `Cc1cccc(C(C)(C)C)c1O`, the compound was classed as inactive. With `CCC1COC(=O)O1` (stereo not given), the result was inactive. For `CCCCCCCC(=O)OCC`, the result was inactive.

As for `O=C(C=Cc1ccccc1)OCCc1ccccc1`, the result was inactive. Take `O=C(O)CC(C(=O)O)S(=O)(=O)O` (stereo not given): the compound was classed as inactive. On to `c1ccc2c(c1)[nH]c1ccccc12`, for which the call was inactive.

With `Cc1cc(=O)[nH]c(=O)[nH]1`, the call was inactive. As to `Cc1ccc(C)c(OCCCC(C)(C)C(=O)O)c1`, the outcome was inactive. As to `COC(=O)c1ccccc1C`, the call was inactive. In the case of `O=S(=O)(O)c1ccc(Nc2nc(Nc3ccc(C=Cc4ccc(Nc5nc(Nc6ccc(S(=O)(=O)O)cc6)nc(N(CCO)CCO)n5)cc4S(=O)(=O)O)c(S(=O)(=O)O)c3)nc(N(CCO)CCO)n2)cc1`, the compound was classed as inactive. Regarding `CC(c1cc(C(C)(C)C)cc(C(C)(C)C)c1O)c1cc(C(C)(C)C)cc(C(C)(C)C)c1O`, the result was inactive.

Take `Oc1c(Cl)cc(Cl)c(Cl)c1Cl`: the compound was classed as inactive.
